# Shown are actives, neighbours in structure and some others; about 3.2% of the full set was active somewhere.
# RGS12 GoLoco inh = RGS12 GoLoco-Gai1 interaction inhibition | P63096 | Gai1:RGS12 GoLoco peptide FP, rhodamine, 10 min | Potency, µM (top dose mostly 61.6 µM), without a hit: at the top dose activity, negative = inhibition, usual class: inhibitors | 0.44% of 230,000 active | AID 880; active means well fitted inhibition curve with a large enough effect, not every such curve was filed as active; inactive means no such curve, though single readings can be large or run the other way; further: nearly all actives have a fitted effect of over 30% in size
# Tau FP inhib = inhibitors of human tau fibril formation; P10636; K18 P301L tau heparin fibrillization, Alexa594 FP, 6 h; Potency, µM (titrated, usually from 57.7 µM), without a hit: at the top dose activity, negative = inhibition, most hits filed as inhibitors; 0.39% of 280,000 active; AID 1468; further: nearly all actives have a fitted effect of over 55% in size
# Target sequence (P10636 561-689 P618L limits assumed): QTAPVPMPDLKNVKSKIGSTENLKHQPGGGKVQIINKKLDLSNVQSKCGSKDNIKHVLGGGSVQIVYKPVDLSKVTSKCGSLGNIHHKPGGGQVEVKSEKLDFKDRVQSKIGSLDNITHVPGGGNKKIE
#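 Recombinant K18 P301L […], labeled with Alexa 594 at 0.24 uM over 15 uM unlabeled; heparin inducer 20 uM final; 37 C, 6 hr; FP endpoint.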
# TRb SRC2 PPI = disrupts binding of human TR beta to SRC2; P10828; TRbeta-SRC2 peptide binding, fluorescence polarization; receptor liganded with 1 µM T3; Potency, µM (highest dose often 106 µM), without a hit: at the highest dose activity change, negative = inhibition, actives largely listed as inhibitors; AID 1469; 0.065% of 280,000 active;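 further: plate controls were bound peptide for no effect and peptide without receptor for full effect; nearly all actives have a fitted effect of over 50% in size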
# Target sequence (P10828 whole entry, looked up): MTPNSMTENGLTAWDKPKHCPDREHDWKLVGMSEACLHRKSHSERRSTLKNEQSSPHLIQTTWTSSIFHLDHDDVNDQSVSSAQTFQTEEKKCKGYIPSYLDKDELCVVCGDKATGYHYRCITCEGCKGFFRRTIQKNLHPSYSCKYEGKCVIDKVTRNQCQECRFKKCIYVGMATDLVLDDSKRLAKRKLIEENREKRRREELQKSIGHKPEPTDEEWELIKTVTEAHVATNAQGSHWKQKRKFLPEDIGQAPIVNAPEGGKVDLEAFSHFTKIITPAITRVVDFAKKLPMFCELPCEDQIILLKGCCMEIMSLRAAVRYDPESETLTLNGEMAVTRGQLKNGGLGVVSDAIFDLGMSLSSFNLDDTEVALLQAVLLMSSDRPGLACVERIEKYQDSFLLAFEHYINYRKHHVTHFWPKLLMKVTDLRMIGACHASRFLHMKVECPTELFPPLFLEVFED
#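 Each compound concentration gave % activity, normalized to unbound and bound Texas Red SRC2 controls, from polarization read after 5 hr ambient incubation with T3-loaded human TRb LBD.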
# Tau fibril ThT = tau fibrillization inhibition (ThT binding); P10636; recombinant tau K18 P301L, heparin-induced fibrillization, ThT fluorescence; Potency, µM (top dose mostly 57.4 µM), inactives show at the highest dose activity, negative = inhibition, usual class: inhibitors; 2.1% of 270,000 active; AID 1460; further: nearly all actives have a fitted effect of over 55% in size
#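 Tau K18 P301L fragment (15 uM unlabeled plus 0.24 uM Alexa 594-labeled) in 100 mM sodium acetate pH 7 with compound, fibrillization induced by 20 uM heparin for 6 hr at 37 C. Thioflavin T (30 uM) added, fluorescence read after 1 hr (ex 450, em 510 nm).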
# Tau fluor cs = counter-screen for tau fibril formation inhibitors | 0.93% of 280,000 active | Potency, µM (titrated, usually from 57.7 µM), for the others: top-dose activity change, negative = decrease | AID 1463 | tau K18 P301L Alexa594 fluorescence, heparin fibrillization; further: nearly all actives have a fitted effect of over 55% in size
#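 Human tau K18 P301L (15 uM unlabeled, 0.24 uM Alexa 594-labeled) in 100 mM sodium acetate pH 7 with 20 uM heparin, 6 hr at 37 C. ThT 30 uM added, 1 hr ambient; Alexa 594 FP and total fluorescence read at 555/632 nm.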
# TexasRed fluor = counter-screen for TRb-SRC2 inhibitors: fluorescence interference. TRb/SRC2 Texas Red total fluorescence interference. Potency, µM (titrated, usually from 106 µM), without a hit: top-dose fluorescence change, negative = quenching. 0.29% of 280,000 active; active means well fitted curve in either direction with a large enough effect; inconclusive means small, poorly fitted or top-dose-only effect
#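 Human TRb ligand-binding domain at 0.6 uM with 20 nM Texas Red SRC2 peptide in Tris buffer containing 1 uM T3 and 5% DMSO, incubated with compound 5 h at ambient temperature. Total fluorescence (555/632 nm) calculated as parallel + 2 × perpendicular.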
# * marks the source's active call; other numbers are inactive results; ? = inconclusive; / = no result given; [ ] = remark or other dose. Unless noted, the call rests on the fitted dose curve; in most records, active means well fitted curve in the direction sought with a large enough effect; inconclusive means small, poorly fitted or top-dose-only effect, or another doubt; inactive means no such curve, though single readings can be large; an effect the other way counts as inactive or inconclusive. Unless noted, on the % scale 0 is the no-effect control and ±100 the full control effect; potency means the concentration at half of the fitted maximal effect.
SMILES,RGS12 GoLoco inh,Tau FP inhib,TRb SRC2 PPI,Tau fibril ThT,Tau fluor cs,TexasRed fluor
CCC(C)(C)C1CCC(O)CC1 (stereo unspecified),/,/,1.3%[201 µM],/,/,1.2%[201 µM]
CC1(C)CC(N2CCCCC2)=CC(=[N+]2CCCCC2)C1,2.51µM*,-0.5%,1.7%,-7.2%,-4.1%,-2.7%
Cc1ccc(C(=O)OC[C@H]2O[C@H](Cl)C[C@@H]2OC(=O)c2ccc(C)cc2)cc1,1.8%,3.1%,2.6%,-16.8%,-2.4%,-1.1%
CCOC(=O)Cn1cc(C(=O)c2cccs2)c2ccccc21,1.1%,-8.3%,-8.2%,-4.3%,-16.0%,1.2%
NC1=Nc2cccc3cccc1c23,20µM*,7.1%,0.5%,?,3.2%,2.9%
C=CCN1c2ccccc2[C@]23C[C@@H](C(=O)OC)N(S(=O)(=O)c4ccc(C#N)cc4)C2=NC(C(=O)OC)=C(C(=O)OC)[C@H]13,0.1%[14.2 µM],0.3%[11.6 µM],1.9%[11.2 µM],2.5%[11.5 µM],-3.8%[11.6 µM],0.0%[11.2 µM]
CCc1ccc(C2Sc3ccccc3NC3=C2C(=O)c2ccccc23)cc1 (stereo unspecified),/,?,-2.1%,?,2.51µM*[quencher],-2.5%
COc1cccc(-c2nc(NCCc3c[nH]c4ccc(OC)cc34)c3ccccc3n2)c1,-7.0%,?,7.6%,?,14.1µM*[quencher],-8.2%
Cc1[nH]n(C(N)=S)c(=O)c1N=Nc1ccc(S(=O)(=O)N2CCCCCC2)cc1,2.0%,6.7%,-8.0%,25.1µM*,-25.6%,-11.1%
c1cnc2c(c1)ccc1cccnc12,6.2%[14.2 µM],?,2.9%,28.2µM*,-15.1%,-3.2%
COc1ccc2[nH]cc(CCNc3ccnc(-c4ccccc4Cl)n3)c2c1,14.1%,/,/,/,/,/
O=[N+]([O-])c1cc(Cl)ccc1N1CCN(c2ccccc2O)CC1,-2.6%,14.6%,-4.3%,14.1µM*,15.8µM*[quencher],-3.5%
COc1cc(/C=C/c2ccc3cccc([N+](=O)[O-])c3n2)ccc1OCC#N,0.6%,-9.0%,1.1%,?,?,-8.3%
O=C(OCCOCCOC(=O)c1ccccc1)c1ccccc1,/,/,9.8%[201 µM],/,/,3.5%[201 µM]
C[C@@]12CCC[C@H]1C1CC[C@H]3C[C@H](O)CC[C@]3(C)C1CC2 (stereo partly specified),2.1%,1.5%,-0.9%,-12.4%,-8.8%,0.9%
Cc1noc(C)c1-c1ccc2ncnc(N3CCOCC3)c2c1,6.3%,/,/,/,/,/
O=C1c2cccc3c([N+](=O)[O-])c(O)cc(c23)C(=O)N1Nc1ccccc1,23.2%,4.3%,3.8%,5.01µM*,-27.6%,-1.5%
COc1ccc2nc(N3CCC(C)CC3)c(C#N)cc2c1,6.8%,?,-0.8%,35.5µM*,?,-5.3%
C=CCNC(=S)N1CCN(c2ccc([N+](=O)[O-])cc2)CC1,/,0.6%,-1.5%,12.6µM*,-9.8%,-5.6%
COc1ccc(C2NC(=O)C(C#N)=C(S)N2c2ccccc2)cc1OC (stereo unspecified),6.7%,?,-2.0%,?,-11.6%,0.2%
NC(=O)CC(NC(=O)Cc1cccc2ccccc12)c1ccc(N2CCc3ccccc3C2)c([N+](=O)[O-])c1 (stereo unspecified),-2.4%,-1.8%,-2.7%,11.2µM*,?,-0.8%
CCOC(=O)NCCOc1ccc(Oc2ccccc2)cc1,/,/,-3.2%,/,/,-1.4%
COc1ccccc1CNC(=O)C(C)n1c(=O)cc(C(F)(F)F)c2c(C)nn(C)c21 (stereo unspecified),/,-0.8%,-10.5%,3.9%,-7.7%,-3.3%
CCN(CC)CCn1c(-c2ccccc2)nc2c(NC3CCCCC3)nc(C)nc21,-7.1%,7.3%,5.0%,-8.7%,-9.3%,-3.8%
CC(C)N=c1scc(-c2cccs2)n1/N=C/c1ccc(O)c(O)c1O,9.2%,?,3.8%,15.8µM*,20µM*[quencher],-0.3%
SMILES,RGS12 GoLoco inh,Tau FP inhib,TRb SRC2 PPI,Tau fibril ThT,Tau fluor cs,TexasRed fluor
O=C(N/N=C1/C[C@@H](O)[C@@H](O)[C@@H]2[C@@H]3C(=O)N(C[C@@H]4CCCO4)C(=O)[C@H]3CC[C@@H]12)OCc1ccccc1,/,-7.9%[11.6 µM],1.7%[11.2 µM],-0.3%[11.5 µM],-10.5%[11.6 µM],3.9%[11.2 µM]
c1csc(CNc2nc(-c3ccc4c(c3)OCO4)nc3ccccc23)c1,6.5%,/,/,/,/,/
NN/C(=C\[N+](=O)[O-])Nc1ccc(Cl)cc1,19.6%,-1.8%,6.5%,15.8µM*,?,-1.6%
CN1/C(=C\C=N\O)C(C)(C)c2ccccc21,16.6%,-4.5%,1.6%,?,1.5%,-0.4%
O=C(c1ccccc1)c1coc2c1C(=O)c1ccccc1C2=O,1.4%,-12.3%,4.2%,12.6µM*,?,-1.5%
N#C/C(=C\Nc1ccc2c(c1)OCCO2)c1nc(-c2ccccc2)cs1,20.9%,2.3%,2.4%,-0.1%,-22.6%,1.4%
CCOC(=O)C1(C)C=C(Nc2ccc(O)cc2)C(=O)N1c1ccc(O)cc1 (stereo unspecified),-16.2%,28.2µM*,5.1%,14.1µM*,?,-1.4%
COc1ccc(-c2nc3c(c4c2C[C@H](c2ccccc2)OC4)CN(C(=O)NCCc2c[nH]c4ccccc24)CC3)c(C)c1,-1.2%[14.2 µM],-7.3%[11.6 µM],0.4%[11.2 µM],-2.6%[11.5 µM],-7.1%[11.6 µM],-2.6%[11.2 µM]
c1csc(-c2nc3c4ccccc4c4ccccc4c3[nH]2)c1,1.9%,?,5.0%,?,12.6µM*[quencher],-11.8%
COc1ccccc1N1CCN(c2nc(-c3ccccc3)cc(C(F)(F)F)n2)CC1,9.9%,-1.5%,5.9%,-12.7%,-12.7%,0.9%
CCNc1ncc2nc(-c3cc(F)cc(F)c3)c(=O)n(C3CC3)c2n1,-2.8%,/,/,/,/,/
NCc1nnn(Cc2ccccc2)c1N,0.8%[14.2 µM],/,/,/,/,/

# Screening data from PubChem.
